# According to PubChem BioAssay (EPA / NIEHS):
# Values joined by “and” are separate entries in the source; they are usually repeats but may differ in a detail not shown here. Equal values may be shown once. Some compounds were tested as several samples or in several runs, with calls that do not always agree. Active and inactive are the calls of the source. Rule for the calls: active = hit-call score of the fitted dose curve at least 0.9, where 1 is the maximum; inactive = score below 0.9.
# Columns and labels:
# Conditions in all cases: mRNA level, 48 h; actives raise or lower the signal
# [1] = read-out: CYP2C8 (gene 1558); assay: LTEA_HepaRG_CYP2C8: Life Technologies and Expression Analysis (LTEA) Assay for CYP2C8 using HepaRG (AID 2283483)
# In short: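 HepaRG (human liver line), 48 h chemical exposure, 8-pt half-log series from 100 uM, 0.5% DMSO vehicle. Readout: CYP2C8 transcript by qRT-PCR, housekeeping-normalized. Bidirectional fit vs DMSO baseline.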
# [2] = read-out: CYP2C9 (gene 1559); assay: LTEA_HepaRG_CYP2C9: Life Technologies and Expression Analysis (LTEA) Assay for CYP2C9 using HepaRG (AID 2283484)
# In short: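 HepaRG, 48 h dosing, 8-pt half-log series, top 100 uM, 0.5% DMSO vehicle. Read-out: CYP2C9 transcript by TaqMan qRT-PCR, housekeeping-normalized (ACTB/GAPDH/POLR2A). Gain or loss fitted vs DMSO baseline.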
# [3] = read-out: CYP2E1 (gene 1571); assay: LTEA_HepaRG_CYP2E1: Life Technologies and Expression Analysis (LTEA) Assay for CYP2E1 using HepaRG (AID 2283485)
# In short: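 Assay uses 48 h exposure of HepaRG hepatic cells, eight concentrations to 100 uM. Expression of CYP2E1 is quantified by TaqMan qRT-PCR with ACTB, GAPDH and POLR2A normalization; curves fitted in both directions relative to vehicle.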
# [4] = read-out: CYP4A11 (gene 1579); assay: LTEA_HepaRG_CYP4A11: Life Technologies and Expression Analysis (LTEA) Assay for CYP4A11 using HepaRG (AID 2283486)
# In short: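 Readout is CYP4A11 mRNA induction or suppression (qRT-PCR, ACTB/GAPDH/POLR2A normalization) in human HepaRG cells after 48 h chemical treatment, concentrations to 100 uM in 0.5% DMSO, fitted bidirectionally against vehicle.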
# [5] = read-out: DNA damage-inducible transcript 3 (DDIT3), DDIT3 (gene 1649); assay: LTEA_HepaRG_DDIT3: Life Technologies and Expression Analysis (LTEA) Assay for DNA damage-inducible transcript 3 (DDIT3) using HepaRG (AID 2283488)
# In short: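 Eight-point concentration-response (100 uM highest, half-log dilutions) in HepaRG, 48 h, duplicate wells. Endpoint: qRT-PCR mRNA, normalized (ACTB, GAPDH, POLR2A), bidirectional fitting with DMSO as baseline.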
# [6] = read-out: Early growth response protein 1 (EGR1) transcription factor, EGR1 (gene 1958); assay: LTEA_HepaRG_EGR1: Life Technologies and Expression Analysis (LTEA) Assay for Early growth response protein 1 (EGR1) transcription factor using HepaRG (AID 2283490)
# In short: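 HepaRG, 48 h exposure, 8-pt half-log series from 100 uM, 0.5% DMSO vehicle; EGR1 transcript by TaqMan qRT-PCR (Fluidigm array), housekeeping-normalized; bidirectional fit relative to DMSO baseline.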
# [7] = read-out: Ezrin (EZR), EZR (gene 7430); assay: LTEA_HepaRG_EZR: Life Technologies and Expression Analysis (LTEA) Assay for Ezrin (EZR) using HepaRG (AID 2283491)
# In short: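 EZR transcript levels came from Fluidigm qRT-PCR and were normalized to three housekeeping genes after 48 h chemical exposure of HepaRG cells. Dosing used an 8-point half-log series with a 100 uM top concentration in 0.5% DMSO, tested in duplicate; both directions were fitted versus vehicle.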
# [8] = read-out: Cytochrome P450 3A7 (Homo sapiens) (UniProt P24462); assay: LTEA_HepaRG_CYP3A7: Life Technologies and Expression Analysis (LTEA) Assay for CYP3A7 using HepaRG (AID 2283492)
# In short: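 Cells were thawed, plated, cultured 48 h, then treated for a further 48 h with chemicals (eight-point half-log series from 100 uM, 0.5% DMSO). RNA was isolated and CYP3A7 expression quantified by qRT-PCR normalised to ACTB, GAPDH and POLR2A.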
# [9] = read-out: CYP3A5 (gene 1577); assay: LTEA_HepaRG_CYP3A5: Life Technologies and Expression Analysis (LTEA) Assay for CYP3A5 using HepaRG (AID 2283493)
# In short: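 Readout was CYP3A5 mRNA by qRT-PCR. HepaRG cultures were exposed for 48 h in serum-free induction medium to chemicals at up to 100 uM, and responses were fitted in both directions relative to DMSO vehicle.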
# [10] = read-out: Fatty Acid-Binding Protein 1 (FABP1), FABP1 (gene 2168); assay: LTEA_HepaRG_FABP1: Life Technologies and Expression Analysis (LTEA) Assay for Fatty Acid-Binding Protein 1 (FABP1) using HepaRG (AID 2283494)
# In short: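 qRT-PCR readout of FABP1 transcript (normalized to three housekeeping genes) after 48 h chemical exposure of HepaRG cells; eight concentrations, half-log steps, max 100 uM, 0.5% DMSO vehicle; gain or loss fitted relative to DMSO baseline.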
# [11] = read-out: Cytochrome P450 4A22 (Homo sapiens) (UniProt Q5TCH4); assay: LTEA_HepaRG_CYP4A22: Life Technologies and Expression Analysis (LTEA) Assay for Cytochrome P450 4A22 (CYP4A22) using HepaRG (AID 2283495)
# In short: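 Cryopreserved HepaRG cells, plated and cultured 48 h, then switched to serum-free induction medium and treated 48 h (duplicates, up to 100 uM, half-log steps, 0.5% DMSO). Expression change of CYP4A22 was fitted bidirectionally against vehicle.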
# [12] = read-out: Cytochrome P450 7A1 (Homo sapiens) (UniProt P22680); assay: LTEA_HepaRG_CYP7A1: Life Technologies and Expression Analysis (LTEA) Assay for Cytochrome P450 7A1 (CYP7A1) using HepaRG (AID 2283496)
# In short: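 Using 0.5% DMSO as vehicle and baseline, chemicals were tested in duplicate over an 8-point range from 100 uM on HepaRG cells for 48 h; qRT-PCR signals were normalised to ACTB, GAPDH and POLR2A.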
# [13] = read-out: Glutathione S-Transferase (GSTA2), GSTA2 (gene 2939); assay: LTEA_HepaRG_GSTA2: Life Technologies and Expression Analysis (LTEA) Assay for Glutathione S-Transferase (GSTA2) using HepaRG (AID 2283497)
# In short: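 qRT-PCR readout of GSTA2 transcript, normalized to three housekeeping genes, fitted bidirectionally against 0.5% DMSO baseline. Differentiated HepaRG cells received compound for 48 h at 8 concentrations (top 100 uM, half-log steps).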
# [14] = read-out: Glutamate-cysteine ligase catalytic (GCLC), GCLC (gene 2729); assay: LTEA_HepaRG_GCLC: Life Technologies and Expression Analysis (LTEA) Assay for Glutamate-cysteine ligase catalytic (GCLC) using HepaRG (AID 2283498)
# In short: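 HepaRG, 48 h exposure, 8-pt half-log series from 100 uM, 0.5% DMSO vehicle; TaqMan qRT-PCR for GCLC mRNA, housekeeping-normalized; bidirectional curve fit vs DMSO baseline.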
# [15] = read-out: growth arrest and DNA damage 45 (GADD45G), GADD45G (gene 10912); assay: LTEA_HepaRG_GADD45G: Life Technologies and Expression Analysis (LTEA) Assay for growth arrest and DNA damage 45 (GADD45G) using HepaRG (AID 2283499)
# In short: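 Human hepatic HepaRG line treated 48 h with chemicals (eight concentrations, half-log steps from 100 uM); transcript induction or repression of GADD45G scored by qRT-PCR versus DMSO vehicle.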
# [16] = read-out: Glutamate-cysteine ligase regulatory (GCLM), GCLM (gene 2730); assay: LTEA_HepaRG_GCLM: Life Technologies and Expression Analysis (LTEA) Assay for Glutamate-cysteine ligase regulatory (GCLM) using HepaRG (AID 2283500)
# In short: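 In this multiplexed HepaRG gene-expression assay, GCLM mRNA change after 48 h treatment (8 concentrations, max 100 uM) was scored against DMSO by bidirectional curve fitting.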
# [17] = read-out: Glutathione S-transferase M3 (GSTM3), GSTM3 (gene 2947); assay: LTEA_HepaRG_GSTM3: Life Technologies and Expression Analysis (LTEA) Assay for Glutathione S-transferase M3 (GSTM3) using HepaRG (AID 2283501)
# In short: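 Changes in GSTM3 expression, an oxidative-stress marker, were scored by bidirectional curve fitting against 0.5% DMSO vehicle. Human HepaRG cultures received chemicals for 48 h in duplicate, highest concentration 100 uM with half-log dilutions.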
# [18] = read-out: Heat shock 70 kDa protein 1 (HSPA1A), gene 3303; assay: LTEA_HepaRG_HSPA1A: Life Technologies and Expression Analysis (LTEA) Assay for Heat shock 70 kDa protein 1 (HSPA1A) using HepaRG (AID 2283502)
# In short: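 An oxidative-stress marker readout: HepaRG cells treated 48 h in duplicate with an eight-point series (highest 100 uM) had HSPA1A mRNA quantified by TaqMan qRT-PCR. Activity was fitted in both directions using 0.5% DMSO as baseline.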
# [19] = read-out: Pro-epidermal growth factor (Homo sapiens) (UniProt P01133); assay: LTEA_HepaRG_EGF: Life Technologies and Expression Analysis (LTEA) Assay for Epidermal growth factor (EGF) using HepaRG (AID 2283489)
# In short: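 EGF expression changes in human HepaRG cells are scored by bidirectional fitting relative to 0.5% DMSO controls. Chemicals are tested at eight half-log concentrations up to 100 uM for 48 h in serum-free induction medium.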
# [20] = read-out: Cytochrome P450 3A4 (Homo sapiens) (UniProt P08684); assay: LTEA_HepaRG_CYP3A4: Life Technologies and Expression Analysis (LTEA) Assay for CYP3A4 using HepaRG (AID 2283487)
# In short: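 Differentiated HepaRG cells, plated 48 h, then dosed 48 h in serum-free induction medium with 0.5% DMSO, 8 half-log concentrations up to 100 uM, duplicate. CYP3A4 mRNA by qRT-PCR, normalized to ACTB/GAPDH/POLR2A; bidirectional fit versus DMSO.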
# Chain of Cytochrome P450 3A7 (Homo sapiens) (P24462 whole entry, looked up): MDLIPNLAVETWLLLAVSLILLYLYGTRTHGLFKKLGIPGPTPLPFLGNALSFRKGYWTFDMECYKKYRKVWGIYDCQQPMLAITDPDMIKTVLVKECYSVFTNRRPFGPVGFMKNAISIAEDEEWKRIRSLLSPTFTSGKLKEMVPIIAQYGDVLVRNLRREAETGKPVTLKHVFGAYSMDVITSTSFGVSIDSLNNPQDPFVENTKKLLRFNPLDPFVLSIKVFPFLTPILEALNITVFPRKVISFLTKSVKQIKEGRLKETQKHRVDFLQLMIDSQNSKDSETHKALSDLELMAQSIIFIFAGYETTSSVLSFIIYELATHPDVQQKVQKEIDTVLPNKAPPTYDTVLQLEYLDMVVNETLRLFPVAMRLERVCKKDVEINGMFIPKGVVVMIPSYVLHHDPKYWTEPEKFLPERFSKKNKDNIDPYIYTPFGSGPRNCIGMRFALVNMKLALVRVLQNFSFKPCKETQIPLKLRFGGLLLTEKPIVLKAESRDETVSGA
# Chain of Cytochrome P450 3A4 (Homo sapiens) (P08684 whole entry, looked up): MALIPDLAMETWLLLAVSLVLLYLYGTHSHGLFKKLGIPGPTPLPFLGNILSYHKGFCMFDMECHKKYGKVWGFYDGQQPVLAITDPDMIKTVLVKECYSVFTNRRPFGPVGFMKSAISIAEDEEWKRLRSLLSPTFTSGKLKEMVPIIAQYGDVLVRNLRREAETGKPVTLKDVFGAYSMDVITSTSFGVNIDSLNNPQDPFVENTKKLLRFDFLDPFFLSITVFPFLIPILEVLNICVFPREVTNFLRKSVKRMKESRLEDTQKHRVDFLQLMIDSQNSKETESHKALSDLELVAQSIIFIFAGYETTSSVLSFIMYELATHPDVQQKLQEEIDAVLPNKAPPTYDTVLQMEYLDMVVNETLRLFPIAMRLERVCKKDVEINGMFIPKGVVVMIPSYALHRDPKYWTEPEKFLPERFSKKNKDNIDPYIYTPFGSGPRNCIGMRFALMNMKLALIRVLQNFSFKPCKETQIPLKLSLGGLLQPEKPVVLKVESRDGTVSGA
smiles,measurement,setting,value
CCOC(=O)CC(SP(=S)(OC)OC)C(=O)OCC (stereo not given),outcome,[1],inactive
same,outcome,[2],inactive
same,outcome,[3],inactive
same,outcome,[4],inactive
same,outcome,[5],inactive
same,outcome,[6],inactive
same,outcome,[7],inactive
same,outcome,[8],inactive
same,outcome,[9],inactive
same,outcome,[10],inactive
same,outcome,[11],inactive
same,outcome,[12],inactive
same,outcome,[13],inactive
same,outcome,[14],inactive
same,outcome,[15],inactive
same,outcome,[16],inactive
same,outcome,[17],inactive
same,outcome,[18],inactive
O=C(O)COc1nc(Cl)c(Cl)cc1Cl,outcome,[1],inactive
same,outcome,[2],inactive
same,outcome,[4],inactive
same,outcome,[5],inactive
same,outcome,[19],inactive
same,outcome,[6],inactive
same,outcome,[7],inactive
same,outcome,[9],inactive
same,outcome,[10],inactive
same,outcome,[11],inactive
same,outcome,[12],inactive
same,outcome,[13],inactive
same,outcome,[14],inactive
same,outcome,[15],inactive
same,outcome,[16],inactive
same,outcome,[17],inactive
same,outcome,[18],inactive
CS/C(C)=N/OC(=O)N(C)SN(C)C(=O)O/N=C(\C)SC,outcome,[1],inactive
same,outcome,[2],inactive
same,outcome,[4],inactive
same,outcome,[5],inactive
same,outcome,[19],inactive
same,outcome,[6],inactive
same,outcome,[7],inactive
same,outcome,[8],inactive
same,outcome,[9],inactive
same,outcome,[10],inactive
same,outcome,[11],inactive
same,AC50,[12],9.92 µM (active)
same,outcome,[13],inactive
same,outcome,[14],inactive
same,outcome,[15],inactive
same,outcome,[16],inactive
same,outcome,[17],inactive
same,outcome,[18],inactive
C=CCC1=C(C)C(OC(=O)C2C(C=C(C)C)C2(C)C)CC1=O (stereo not given),AC50,[1],85.6 µM (active)
same,outcome,[1],inactive
same,AC50,[2],87.4 µM (active)
same,outcome,[2],inactive
same,AC50,[4],93.2 µM (active) and 95.2 µM (active)
same,outcome,[5],inactive
same,AC50,[6],64.1 µM (active) and 71.1 µM (active) and 50 µM (active)
same,outcome,[7],inactive
same,outcome,[8],inactive
same,outcome,[9],inactive
same,AC50,[10],50 µM (active) and 44.6 µM (active)
same,AC50,[11],84.3 µM (active) and 94.1 µM (active) and 90.4 µM (active)
same,AC50,[12],3.67 µM (active) and 72.6 µM (active) and 19.4 µM (active)
same,AC50,[13],84.3 µM (active)
same,outcome,[13],inactive
same,outcome,[14],inactive
same,outcome,[15],inactive
same,outcome,[16],inactive
same,outcome,[17],inactive
same,outcome,[18],inactive
CON(C)C(=O)Nc1ccc(Cl)c(Cl)c1,outcome,[1],inactive
same,outcome,[2],inactive
same,AC50,[3],77.6 µM (active)
same,AC50,[4],86.6 µM (active)
same,outcome,[5],inactive
same,outcome,[6],inactive
same,outcome,[7],inactive
same,outcome,[8],inactive
same,outcome,[9],inactive
same,AC50,[10],37.6 µM (active)
same,AC50,[11],84.4 µM (active)
same,AC50,[12],16.8 µM (active)
same,AC50,[13],50 µM (active)
same,AC50,[14],80 µM (active)
same,outcome,[15],inactive
same,AC50,[16],73.2 µM (active)
same,outcome,[17],inactive
same,outcome,[18],inactive
CC(Oc1ccc(Cl)cc1Cl)C(=O)O (stereo not given),outcome,[1],inactive
same,outcome,[2],inactive
same,outcome,[3],inactive
same,AC50,[4],71.5 µM (active)
same,outcome,[20],inactive
same,outcome,[5],inactive
same,outcome,[6],inactive
same,outcome,[7],inactive
same,outcome,[8],inactive
same,outcome,[9],inactive
same,AC50,[10],50 µM (active)
same,outcome,[11],inactive
same,outcome,[12],inactive
same,outcome,[13],inactive
same,outcome,[14],inactive
same,outcome,[15],inactive
same,outcome,[16],inactive
same,outcome,[17],inactive
same,outcome,[18],inactive
